mHTT-CaM PPI inh = mutant huntingtin-calmodulin interaction inhibitors – biochemical, AlphaScreen, primary screen; P42858; AlphaScreen His-mHTT/GST-CaM binding, luminescence; inhibition, % at 15 µM; 3.6% of 190,000 active;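 further: 0% = both proteins with DMSO and 100% = one protein alone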
Pf apPOL block = Pf-apPOL inhibitors, biochemical, fluorescence; Plasmodium falciparum apicoplast DNA polymerase (apPOL); Recombinant Pf-apPOL, molecular beacon fluorescence, 1.5 h; inhibition, % at 10 µM; 0.25% of 210,000 active; AID 1794808, 2022
* = called active by the depositor; . = no result given. In the library only some 3.6% were active in any assay of this set; here they are far more common. No stated cut-off is given here; in the data, active means inhibition above about 50%; inactive means the rest.

SMILES	mHTT-CaM PPI inh	Pf apPOL block
C#CCOc1c(Cl)cc(/C=C2\C(=O)ON=C2C)cc1OCC	22	-1
O=C(NCCc1c[nH]c2ccc(OCc3ccccc3)cc12)c1ccc(Cl)cc1	73*	-2
O=C1c2cccnc2C(=O)N1c1cccc(C(F)(F)F)c1	13	-5
COc1ccc(Br)cc1/C=C1/N=C(c2ccccc2Br)OC1=O	3	-7
O=C(O)c1cc(-c2ccccn2)nc2ccc(Br)cc12	0	-4
COc1cc(C=Nc2ccc(O)c(-c3nc4ccccc4s3)c2)ccc1O	79*	2
NC(=O)c1c(N)sc2c1CCCCC2	64*	-10
Cn1c(=O)c(NCCc2c[nH]c3ccccc23)nc2ccncc21	100*	4
Cn1nc(C(=O)NCc2ccccc2)c2c1CCN(C(=O)c1ccc(Cl)cc1)C2	0	-3
FC(F)(F)COc1nc(Cl)nc(Nc2ccccc2)n1	86*	-4
CCn1c(-c2cc(NC(=O)C3CC3)n[nH]2)cc2c(OC)cccc21	50*	-5
CC1=NOC(=O)/C1=C/c1ccccc1OCc1ccccc1Cl	4	-2
O=C1N(Cc2ccccc2)c2ccccc2C12Oc1ccccc1C1CC(c3ccco3)=NN12 (configuration not stated)	32	4
O=C(NCCN1CCCCC1)C1CCc2sc(C(=O)N3CCCCCC3)cc2C1 (configuration not stated)	6	2
CC(CC(F)(F)F)C(=O)NC1CCc2[nH]c3ccc(Br)cc3c2C1 (configuration not stated)	34	-3
Cc1ccc(C2CC(c3ccc(F)cc3)n3nnnc3N2)cc1 (configuration not stated)	0	7
O=C(c1ccccc1O)N1N=C(c2ccc(Cl)cc2)CC1(O)C(F)(F)F (configuration not stated)	59*	-1
Cc1c(Cc2ccc(Cl)cc2)c(NCCCn2ccnc2)n2c(nc3ccccc32)c1C#N	-5	1
Cc1ccc(-c2n[nH]c3c2CN(C(=O)Cn2ccnc2)CC3)cc1	6	-4
COCCn1cc2c3c(cccc31)CN(C(=O)NCc1ccccc1)CC2	6	-1
COC(=O)c1sccc1NC(=O)N1CCCC1c1cc(C(C)C)no1 (configuration not stated)	8	-1
CN1CCN(CCCNC(=O)C2CCN(c3nnc4ccc(Cl)cn34)CC2)CC1	1	-3
O=C(CSc1cccc2cccnc12)NCc1ccccc1	1	7
c1ccc(OCCCOc2ccccc2)cc1	-124	-2
CCOC(=O)NC(=O)c1ccsc1NC(=O)c1nc2ccccc2s1	62*	8
SMILES	mHTT-CaM PPI inh	Pf apPOL block
COc1cccc(-n2nc(C(=O)N3CCOCC3)c3ccccc3c2=O)c1	0	-2
CCN1c2cc(F)ccc2C(=O)NC12CCN(C(=O)c1cc(OC)cc(OC)c1)CC2	0	3
O=[N+]([O-])c1cccc(C=Nc2cccc(O)c2)c1O	74*	-3
COc1ccc(NC(=O)CN(c2ccc(Cl)cc2)S(C)(=O)=O)cc1Cl	-2	6
COc1ccc(C2CC(c3cccc(F)c3)=NN2C(=O)CN2CCC(C)CC2)cc1 (configuration not stated)	23	-6
O=C(c1noc2c1CCCCC2)N1CCN(c2ccccc2F)CC1	-13	-2
CCOc1ccc(C(=O)Nc2ccc(Nc3ccc(-n4cccn4)nn3)cc2)cc1OCC	88*	-7
CCC(=O)N1CCC(c2nc(C(=O)N(C)C)c(C)o2)CC1	-14	1
c1cc(-c2nc3ccccc3[nH]2)nc(-c2nc3ccccc3[nH]2)c1	78*	24
Cc1ccc(Cl)cc1N1CCN(CC(O)c2ccc3c(c2)CCN3)CC1 (configuration not stated)	71*	-4
O=C(Nc1ccc(S(=O)(=O)Nc2cccc(Cl)c2Cl)cc1)c1ccc([N+](=O)[O-])cc1	62*	-7
COc1ccc(OC)c(NC(=O)c2c(NCc3ccncc3)sc3c2CCC(C)C3)c1 (configuration not stated)	72*	-18
CC(=O)C1=C(C)NC(SCC(=O)c2cc(Cl)ccc2Cl)=C(C#N)C1c1ccco1 (configuration not stated)	2	-1
O=C(Cc1ccccc1F)N1CCC(COc2ccccc2C(=O)N2CCCCC2)CC1	1	71*
O=C(Nc1c2c(nn1-c1ccc([N+](=O)[O-])cc1)CSC2)c1ccc([N+](=O)[O-])cc1	5	-3
O=S(=O)(CCc1ccccc1)N1CCN(c2ccc3nnc(-c4ccco4)n3n2)CC1	21	9
Cc1cc(C)n2nc(SCc3c(F)cccc3Cl)nc2n1	14	-8
COc1ccc(N2C(=O)C3CCCN3C2c2ccccc2OC)cc1 (configuration not stated)	-7	22
CC(C)C(=O)NCc1csc(C2CCN(C(=O)c3ccccc3)CC2)n1	-4	-1
COc1ccc(-c2csc(Nc3ccc(C)c(Cl)c3)n2)cc1F	88*	-1
O=C1CC(c2c[nH]c3ccccc23)C(=O)N1c1ccc(O)cc1 (configuration not stated)	77*	-4
CCCCC(C(=O)O)N1C(=O)C(=Cc2cc(OC)c(OC)c(OC)c2)SC1=S (configuration not stated)	55*	-64
COc1ccccc1/C=C/CN1CCN(c2ccc([N+](=O)[O-])cc2)CC1	53*	-3
Cc1ccc(CNC(=O)C2(C)CCCN(C(=O)NCc3ccccc3)C2)cc1 (configuration not stated)	-6	2
Cc1ccc2[nH]cc(CCN3CC(C(=O)Nc4ccc(F)cc4)CC3=O)c2c1 (configuration not stated)	10	1
SMILES	mHTT-CaM PPI inh	Pf apPOL block
O=C1CC2C=CCc3cccc(c32)CN1Cc1cccc(F)c1 (configuration not stated)	100*	-4
COc1cccc(C2=NC3(CCNCC3)NC(c3cc(Br)ccc3O)C2)c1 (configuration not stated)	14	-7
O=C(Cc1csc(NC(=O)c2ccc(=O)[nH]c2)n1)Nc1ccc(-n2cnnn2)cc1	17	2
COc1ccc2c(c1)=CC(=Cc1[nH]c(SC(C)=O)nc1O)C(=O)N=2	100*	-4
Cc1ccccc1C(=O)Nc1cccc(NC(=O)c2ccc([N+](=O)[O-])o2)c1	9	1
Cc1cc(C(F)F)n2nc(C(=O)N3CCCC3c3ccc(F)cc3)nc2n1 (configuration not stated)	20	-2
COc1cccc(C2C=C(c3cccc(Br)c3)Nc3ncnn32)c1 (configuration not stated)	59*	-6
CCC(=O)N1CCN(S(=O)(=O)c2ccccc2)C1c1ccccc1 (configuration not stated)	-2	0
O=C(Nc1cc(Cl)cc(Cl)c1)c1cc(S(=O)(=O)NCCc2ccccc2)ccc1F	49	-8
Cc1ccc2[nH]c3c(c2c1)CCCC3=O	2	-6
Cc1oc(C(C)C)nc1C(=O)Nc1ccc(C(F)(F)F)cc1	-29	7
CCn1c(=O)c2c(ncn2Cc2cccc(C)c2)n(-c2cccc(C)c2)c1=O	12	15
CCOC(=O)CNC(=O)N1CC2CCCN2c2ccccc21 (configuration not stated)	16	-3
CCC(=O)N1c2ccccc2N(S(=O)(=O)c2ccc(C)cc2)C1c1ccc(N(C)C)cc1 (configuration not stated)	53*	4
Cn1nc(COc2cccc(F)c2)c2c1CCN(C(=O)Nc1cccc(Cl)c1)C2	14	-3
Cc1cc(Br)ccc1NC(=O)c1ccc(NC(=O)C(C)(C)C)cc1	-4	5
COc1ccc2nc(SCC(=O)Nc3ccc(C(C)=O)cc3)[nH]c2c1	5	5
COc1ccc(CNc2ccccc2)cc1C	8	-2

Assay outcomes from PubChem BioAssay.
